This is part of a sample that, as a whole, favours compounds with a hit. Of some 83,000 tested, about 20% had one in any assay.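 Assay: single dose, 48 h. Readout: percent growth (0 = no net growth; negative = cell death). Active: <10.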 Calls of active or inactive are those of the source.
How the values were obtained:
Test in all cases: NCI-60 one-dose screen, 48 h (100 = growth as untreated, 0 = no growth, -100 = all killed)
Conditions in all cases: 10 µM unless noted
[1] = tested on: HT29 colon
[2] = tested on: SNB-75 CNS
[3] = tested on: SNB-19 CNS
[4] = tested on: U251 CNS
[5] = tested on: PC-3 prostate
[6] = tested on: SK-MEL-5 melanoma
[7] = tested on: UACC-62 melanoma
[8] = tested on: LOX IMVI melanoma
[9] = tested on: SK-MEL-28 melanoma
[10] = tested on: SK-MEL-2 melanoma

Measured: growth

COc1ccc(-c2nnc(COc3ccc(NC(=O)Nc4cc(C(F)(F)F)cc(C(F)(F)F)c4)cc3F)o2)cc1
inactive: [2] 16.7% | [3] 14.4% | [7] 16.4% | [9] 16.6%
active: [1] 2.11% | [4] 0.294% | [5] -12.8% | [6] -21.4% | [8] -15% | [10] -32.9%

OC(Cc1cccnc1)c1ccccc1 (centres undefined)
inactive: [1] 106% | [2] 99.7% | [3] 98.9% | [4] 98.1% | [5] 101% | [6] 102% | [7] 97.4% | [8] 101% | [9] 108% | [10] 102%

O=C(Nc1nc2ccccc2s1)c1cc(-c2ccc(F)cc2)n2nc(-c3ccccc3)cc2n1
inactive: [1] 74.5% | [2] 38.4% | [3] 71.3% | [4] 18.2% | [5] 56.9% | [6] 72.6% | [7] 70.6% | [8] 45.6%

COc1ccc2c(c1)nc(N)c1c3cc(OC)c(OC)cc3cn21
active: [1] 9.28%
inactive: [2] 57.1% | [3] 62.2% | [4] 30.6% | [5] 53.1% | [6] 34.1% | [7] 22.1% | [8] 53.2% | [9] 57.5% | [10] 47.7%

O=C(NCCCO)c1cc(Cl)ccc1O
active: [1] 3.68% | [5] 7.13% | [7] 9.67% | [10] -19%
inactive: [2] 27.8% | [3] 31.1% | [4] 12.3% | [6] 18.4% | [8] 13.3% | [9] 38%

COc1ccc2c(c1)/C(=C\c1c[nH]c3ccc(F)cc13)C(=O)N2
inactive: [1] 86.1% | [2] 86.7% | [3] 93.9% | [4] 83.4% | [5] 84% | [6] 97% | [7] 90.7% | [8] 74.3% | [9] 105%

COc1cccc(C2C(C#N)=C(N)Oc3cc(OC)ccc32)c1 (centres undefined)
inactive: [2] 46.1% | [3] 44.1% | [7] 30.9% | [8] 13.2% | [9] 56.2% | [10] 19.8%
active: [1] -21.2% | [4] 3.36% | [5] -2.64% | [6] -4.55%

C=C(C)[C@H]1CC/C(C)=C/CC[C@]2(C)O[C@H]2CC/C(C=O)=C\C1O (some centres undefined)
inactive: [1] 98.2% | [2] 106% | [3] 112% | [4] 103% | [5] 122% | [6] 94.8% | [7] 106% | [8] 98.1% | [9] 115% | [10] 1410%

COc1cc(OC)c2sc(-c3ccc(-n4cncc4-c4ccc(N)cc4)cc3)nc2c1
inactive: [1] 62.6% | [2] 86.1% | [3] 71.2% | [4] 59.3% | [5] 67.7% | [6] 56.6% | [7] 96.6% | [8] 62.7% | [9] 97.5% | [10] 97.6%

CCOC(=O)c1ccccc1OC(=O)NNc1ccccc1
inactive: [1] 109% | [2] 78.9% | [3] 90.7% | [4] 83.2% | [5] 34.9% | [6] 57.2% | [7] 21.5% | [8] 73.5% | [9] 93.6% | [10] 33.2%

CNc1ccc(CSc2ccc(Cl)cc2)cc1
inactive: [1] 109% | [2] 95.4% | [3] 89.5% | [4] 97.4% | [5] 72.9% | [6] 97.9% | [7] 83% | [8] 103% | [9] 112%

CN(C)c1nc(-c2ccco2)n2nc(-c3ccco3)cc2n1
inactive: [1] 96.9% | [2] 81.8% | [3] 98.9% | [4] 88.9% | [5] 84.4% | [6] 81.8% | [7] 82.2% | [8] 75.8% | [9] 119% | [10] 122%

O=C(COC(=O)[C@H](C[Se][Se]C[C@H](NC(=O)c1ccc(Br)cc1F)C(=O)OCC(=O)c1ccc(F)cc1)NC(=O)c1ccc(Br)cc1F)c1ccc(F)cc1
active: [1] 3.66% | [2] -100% | [3] -86.3% | [4] -100% | [5] -51.6% | [6] -18.8% | [7] -4.12% | [8] -83% | [9] -90.6% | [10] -58.9%

Cc1c(C(N)=O)sc2ncn(CC(=O)Nc3ccc(Cl)cc3)c(=O)c12
inactive: [1] 126% | [2] 101% | [3] 103% | [4] 102% | [5] 97% | [6] 107% | [7] 99.2% | [8] 96.8% | [9] 145%

Cc1c(C(N)=O)sc2ncn(Cc3ccccc3)c(=O)c12
inactive: [1] 103% | [2] 92.6% | [3] 102% | [4] 96.9% | [5] 113% | [6] 103% | [7] 102% | [8] 89.6% | [9] 112% | [10] 109%

C[C@]12C[C@H](O)[C@H]3[C@@H](CCC4=CC(=O)CC[C@@]43C)[C@@H]1CC[C@@H]2C(=O)CO
inactive: [1] 108% | [2] 78.5% | [3] 95.6% | [4] 93.5% | [5] 97.3% | [6] 91% | [7] 91.4% | [8] 97.7% | [9] 102% | [10] 93.4%

COc1ccc(C(=O)/C=C/c2c(Cl)nc3c(c(C)nn3-c3ccccc3)c2-c2ccc(Br)cc2)cc1
inactive: [1] 100% | [2] 88.2% | [3] 101% | [4] 110% | [5] 107% | [6] 101% | [7] 91.8% | [8] 96.4% | [9] 106% | [10] 93.8%

NC(=O)SCC(=O)Nc1ccccc1-c1ccccc1
inactive: [1] 87.2% | [2] 138% | [3] 89.5% | [4] 92.9% | [5] 90.2% | [6] 111% | [7] 81.5% | [8] 90.6% | [9] 116% | [10] 88.9%

COc1ccc2nc(NC(=O)c3cc(-c4ccc(F)cc4)n4nc(-c5ccccc5)cc4n3)sc2c1
inactive: [1] 92.5% | [2] 80.4% | [3] 83.3% | [4] 64.2% | [5] 63.7% | [6] 55.5% | [7] 67.9% | [8] 67.9% | [9] 73.1%

NNC(=O)NO
inactive: [1] 96% | [2] 85.9% | [3] 108% | [4] 104% | [5] 101% | [6] 105% | [7] 106% | [8] 97.7% | [9] 107% | [10] 91.1%

CCOC(=O)C1=C(C)N2C(=NC3=C(CCC/C3=C\c3ccc(Cl)cc3)C2c2ccc(Cl)cc2)S1 (centres undefined)
inactive: [2] 64.2% | [3] 55.4% | [5] 24.3% | [6] 40.8% | [7] 54.7% | [9] 48.8% | [10] 76.6%
active: [1] -54.3% | [4] -100% | [8] -100%

c1ccc(Nc2nnc(-c3cc(-c4cccnc4)n(-c4ccccc4)n3)s2)cc1
inactive: [2] 102% | [3] 102% | [4] 69.5% | [5] 82.4% | [6] 69.9% | [7] 84.1% | [8] 69.8% | [9] 106% | [10] 96.5%
active: [1] 3.7%

CCCCCCCC/C=C/CCCCCCCC1=NC(C)(C)CN1CC(C)O (centres undefined)
active: [1] -64.8% | [4] -17% | [7] 3.95% | [8] -99.4%
inactive: [2] 32% | [3] 72.3% | [5] 42% | [6] 53.3% | [9] 53.2% | [10] 33%

O=C1Cc2cc(CCn3cncn3)c(Cl)cc2N1
inactive: [1] 97.1% | [2] 63.6% | [3] 74.4% | [4] 73.4% | [5] 86.4% | [6] 40.1% | [7] 68.2% | [8] 81% | [9] 67.2% | [10] 71.3%

CCOc1ccccc1C(=O)OCC(=O)Nc1cccc(S(=O)(=O)N(C)C)c1
inactive: [1] 98.6% | [2] 82.7% | [3] 83.5% | [4] 105% | [5] 107% | [6] 97.4% | [7] 94.5% | [8] 101% | [9] 104% | [10] 94.2%

O=C(OCCBr)c1ccc(Cl)c([N+](=O)[O-])c1
active: [4] -31.7%
inactive: [1] 45.4% | [2] 104% | [3] 38.9% | [5] 70% | [6] 113% | [7] 104% | [8] 91.1% | [9] 60% | [10] 94.1%

C/C(=N\N1CC(=O)NC1=O)c1ccc([N+](=O)[O-])o1
inactive: [1] 102% | [2] 96.4% | [3] 99.3% | [4] 102% | [5] 93.8% | [6] 93.4% | [7] 83.2% | [8] 67.5% | [9] 117% | [10] 106%

COc1c(O)cc2oc3cc(O)c(CC=C(C)C)c(O)c3c(=O)c2c1C/C=C(\C)CCC=C(C)C
inactive: [1] 26.7% | [2] 84.6% | [3] 80.5% | [4] 24.1% | [5] 19.5% | [6] 86.6% | [7] 98.9% | [9] 94.4% | [10] 75.3%
active: [8] -85.8%

Source: PubChem BioAssay (NCI)
